Calls of active or inactive are those of the source. How the source made its calls: active means hit-call score of the fitted dose curve at least 0.9, where 1 is the maximum; inactive means score below 0.9.

This passage reports outcome and AC50 results from PubChem BioAssay (EPA / NIEHS).

Read-out in assay [1]: Epidermal growth factor receptor (EGFR), EGFR (gene 1956)
The assay is described as follows: BSK_hDFCGF_EGFR: BioMAP Diversity Plus: hDFCGF Assay for Epidermal growth factor receptor (EGFR) Biomarker Activity (AID 2283057). Particulars: primary human foreskin fibroblasts; actives raise or lower the signal. In a few lines: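 EGFR levels by ELISA in human dermal fibroblast cultures, 24 h post-treatment, fitted bidirectionally versus DMSO. Parallel wells stained with sulforhodamine B to detect overt cytotoxicity.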

Read-out in assay [2]: Interleukin-8 (IL8), CXCL8 (gene 3576)
The assay is described as follows: BSK_hDFCGF_IL8: BioMAP Diversity Plus: hDFCGF Assay for Interleukin-8 (IL8) Biomarker Activity (AID 2283058). The note with it: primary human foreskin fibroblasts; actives raise or lower the signal. In a few lines:
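Fibroblast monolayers (human foreskin, hDFCGF) received test chemical for 24 h before ELISA detection of IL-8; either increases or decreases relative to DMSO count as activity.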

A short description of assay [3]: BSK_hDFCGF_Proliferation: Cell Proliferation Assessment in the BioMAP Diversity Plus: hDFCGF Assay (AID 2283059).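 Further: curves fitted for both rise and fall of signal versus DMSO baseline.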 The note with it: primary human foreskin fibroblasts. The gist of the method:
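Steps: dose primary human dermal fibroblasts (foreskin); […] fix in 10% TCA; stain with 0.1% SRB; read 560 nm; fit gain or loss of signal against DMSO.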

Read-out in assay [4]: Macrophage colony-stimulating factor (MCSF), CSF1 (gene 1435)
In words: BSK_hDFCGF_MCSF: BioMAP Diversity Plus: hDFCGF Assay for Macrophage colony-stimulating factor (MCSF) Biomarker Activity (AID 2283060). The note with it: primary human foreskin fibroblasts; actives raise or lower the signal. The gist of the method:
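fibroblasts (human foreskin, primary), 24 h post-dose; M-CSF by ELISA; bidirectional fit, DMSO = baseline.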

Read-out in assay [5]: TIMP metallopeptidase inhibitor 1 (TIMP1), TIMP1 (gene 7076)
In words: BSK_hDFCGF_TIMP1: BioMAP Diversity Plus: hDFCGF Assay for TIMP metallopeptidase inhibitor 1 (TIMP1) Biomarker Activity (AID 2283062). The note with it: primary human foreskin fibroblasts; actives raise or lower the signal. In a few lines: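 Bidirectional curve fitting against DMSO baseline yielded this endpoint, based on ELISA detection of TIMP-1 in primary human foreskin fibroblasts exposed to compound for 24 h.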

Read-out in assay [6]: Monokine induced gamma interferon (MIG), CXCL9 (gene 4283)
In words: BSK_hDFCGF_MIG: BioMAP Diversity Plus: hDFCGF Assay for Monokine induced gamma interferon (MIG) Biomarker Activity (AID 2283063). Particulars: primary human foreskin fibroblasts; actives raise or lower the signal. In a few lines:
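Endpoint derived by bidirectional fitting relative to DMSO; MIG quantified via ELISA in primary human foreskin fibroblasts harvested 24 h after dosing.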

Read-out in assay [7]: Matrix Metallopeptidase 1 (MMP1), MMP1 (gene 4312)
The assay is described as follows: BSK_hDFCGF_MMP1: BioMAP Diversity Plus: hDFCGF Assay for Matrix Metallopeptidase 1 (MMP1) Biomarker Activity (AID 2283064). The note with it: primary human foreskin fibroblasts; actives raise or lower the signal. In a few lines:
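MMP1 levels quantified by ELISA 24 h after dosing human dermal fibroblast cultures, with parallel SRB total-protein staining for overt cytotoxicity. Data fitted in both directions against DMSO baseline.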

Read-out in assay [8]: Vascular cell adhesion molecule 1 (VCAM1), VCAM1 (gene 7412)
The assay is described as follows: BSK_hDFCGF_VCAM1: BioMAP Diversity Plus: hDFCGF Assay for Vascular cell adhesion molecule 1 (VCAM1) Biomarker Activity (AID 2283065). Particulars: primary human foreskin fibroblasts; actives raise or lower the signal. In a few lines: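 Measured after 24 h chemical treatment of primary human skin fibroblasts, VCAM-1 was detected by ELISA and concentration-response analysed in both directions versus DMSO vehicle.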

Read-out in assay [9]: Plasminogen activator inhibitor-1 (PAI1), SERPINE1 (gene 5054)
In words: BSK_hDFCGF_PAI1: BioMAP Diversity Plus: hDFCGF Assay for Plasminogen activator inhibitor-1 (PAI1) Biomarker Activity (AID 2283066). The note with it: primary human foreskin fibroblasts; actives raise or lower the signal. In a few lines: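 PAI-1 levels in human dermal foreskin fibroblasts were quantified by ELISA 24 h after dosing, with gain or loss analysed against DMSO. Overt cytotoxicity was checked by sulforhodamine B total-protein staining in parallel cultures.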

Read-out in assay [10]: Intercellular Adhesion Molecule 1 (ICAM1), ICAM1 (gene 3383)
In words: BSK_KF3CT_ICAM1: BioMAP Diversity Plus: KF3CT Assay for Intercellular Adhesion Molecule 1 (ICAM1) Biomarker Activity (AID 2283067). The note with it: primary human keratinocytes with fibroblasts; actives raise or lower the signal. In a few lines:
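Bidirectional curve fitting against a DMSO baseline was applied to ICAM-1 ELISA signal from primary human skin co-cultures harvested 24 h after treatment, with SRB staining of parallel wells for overt cytotoxicity.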

Read-out in assay [11]: Interferon-gamma inducible Protein 10 (IP10), CXCL10 (gene 3627)
The assay is described as follows: BSK_KF3CT_IP10: BioMAP Diversity Plus: KF3CT Assay for Interferon-gamma inducible Protein 10 (IP10) Biomarker Activity (AID 2283068). Particulars: primary human keratinocytes with fibroblasts; actives raise or lower the signal. In a few lines:
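KF3CT co-culture (keratinocytes + foreskin fibroblasts), 24 h compound, IP-10 by ELISA; bidirectional fit vs DMSO baseline.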

Assay [12] is described as follows: BSK_KF3CT_SRB: Viability Assessment in the BioMAP Diversity Plus: KF3CT Assay (AID 2283069).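 Further: read 24 h after compound addition.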 Particulars: primary human keratinocytes with fibroblasts. The gist of the method:
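Cytotoxicity was gauged by SRB staining (0.1% SRB, 10% TCA fixation, 560 nm) of parallel cultures at 24 h. The cells were primary human skin keratinocytes co-cultured with fibroblasts, and activity was fitted in both directions against DMSO.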

Read-out in assay [13]: Interleukin-1 alpha (IL1a), IL1A (gene 3552)
In words: BSK_KF3CT_IL1a: BioMAP Diversity Plus: KF3CT Assay for Interleukin-1 alpha (IL1a) Biomarker Activity (AID 2283070). Particulars: primary human keratinocytes with fibroblasts; actives raise or lower the signal. The gist of the method:
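IL-1a was detected by ELISA 24 h after chemical treatment of a co-culture of human skin keratinocytes and foreskin fibroblasts. Gain or loss of signal was fitted against the DMSO baseline.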

Read-out in assay [14]: Transforming growth factor beta 1 (TGFb1), TGFB1 (gene 7040)
In words: BSK_KF3CT_TGFb1: BioMAP Diversity Plus: KF3CT Assay for Transforming growth factor beta 1 (TGFb1) Biomarker Activity (AID 2283072). The note with it: primary human keratinocytes with fibroblasts; actives raise or lower the signal. In a few lines:
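ELISA quantifies TGF-b1 at 24 h post-dose in a primary human skin co-culture of keratinocytes and fibroblasts, with gain or loss judged against DMSO. Parallel SRB total-protein staining flags overt cytotoxicity.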

Read-out in assay [15]: C-C motif chemokine 2 (Homo sapiens) (UniProt P13500)
The assay is described as follows: BSK_KF3CT_MCP1: BioMAP Diversity Plus: KF3CT Assay for Monocyte Chemoattractant Protein 1 (MCP1/CCL2) Biomarker Activity (AID 2283073). The note with it: primary human keratinocytes with fibroblasts; actives raise or lower the signal. The gist of the method: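 Biomarker MCP-1 is measured by ELISA in primary human keratinocytes co-cultured with foreskin fibroblasts, 24 h after chemical treatment; DMSO serves as the negative control and activity baseline.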

Read-out in assay [16]: Matrix Metallopeptidase 9 (MMP9), MMP9 (gene 4318)
The assay is described as follows: BSK_KF3CT_MMP9: BioMAP Diversity Plus: KF3CT Assay for Matrix Metallopeptidase 9 (MMP9) Biomarker Activity (AID 2283074). Particulars: primary human keratinocytes with fibroblasts; actives raise or lower the signal. In a few lines: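 MMP-9 quantified by ELISA after 24 h chemical treatment of primary human skin keratinocyte/fibroblast co-cultures; gain or loss fitted against DMSO, with parallel SRB staining (0.1% SRB, 560 nm) for overt cytotoxicity.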

Read-out in assay [17]: urokinase plasminogen activator (uPA), PLAU (gene 5328)
The assay is described as follows: BSK_KF3CT_uPA: BioMAP Diversity Plus: KF3CT Assay for urokinase plasminogen activator (uPA) Biomarker Activity (AID 2283075). The note with it: primary human keratinocytes with fibroblasts; actives raise or lower the signal. In a few lines: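 ELISA read-out of uPA 24 h after dosing human skin keratinocytes co-cultured with foreskin fibroblasts. Signal change fitted both ways relative to DMSO; sulforhodamine B on parallel cultures marks overt cytotoxicity.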

Read-out in a further assay: CD40, CD40 (gene 958)
The assay is described as follows: BSK_LPS_CD40: BioMAP Diversity Plus: LPS Assay for CD40 Biomarker Activity (AID 2283076). The note with it: primary human HUVEC with PBMC; actives raise or lower the signal. In a few lines:
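Using a multiplexed primary human co-culture (umbilical vein endothelium plus PBMC), CD40 was read by ELISA 24 h after dosing, with cytotoxicity tracked by sulforhodamine B staining of parallel cultures and activity fitted bidirectionally versus DMSO.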

Assay [18] in a line: BSK_hDFCGF_SRB: Viability Assessment in the BioMAP Diversity Plus: hDFCGF Assay (AID 2283061).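 Further: cells exposed to compound for 24 h before the read.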 Particulars: primary human foreskin fibroblasts. In a few lines:
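SRB-based viability read on primary human skin fibroblasts at 24 h: TCA fixation, 0.1% dye, 560 nm. Gain or loss of signal is fitted against the DMSO negative control.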

By AC50 is commonly meant the midpoint of the concentration-response curve, whichever way the signal moves. As for `CC(C)(O)c1ccc(CNC(=O)c2cccnc2Oc2ccc(F)cc2)cc1`, the outcome in assay [1], in [2], in [3], in [4], in assay [5] and in assay [6] was inactive. In addition, the outcome in [7], in [8], in assay [10], in assay [11], in assay [12] and in assay [13] was inactive. The outcome in [14] is “inactive”; in assay [15], “inactive”; in [16] it was “inactive”; in assay [17], “inactive”; with CD40, CD40 (gene 958), “inactive”. Moreover, in assay [9], the half-maximal activity concentration (AC50) is 0.457 µM (active).

Turning to `CC(=O)O[C@]1(C(C)=O)CC[C@H]2[C@@H]3C=C(Cl)C4=CC(=O)[C@@H]5C[C@@H]5[C@]4(C)[C@H]3CC[C@@]21C`, the result in assay [1], in assay [2], in assay [18], in assay [5], in assay [6] and in assay [7] was inactive. The outcome in [8], in assay [10], in assay [12], in assay [13], in assay [14] and in assay [15] was inactive. Moreover, the result in assay [16] and in assay [17] was inactive. Besides, the AC50 in assay [3] was 17 µM (active); in assay [9], 1.74 µM (active); in the assay with CD40, CD40 (gene 958), 31.5 µM (active).

In the case of `CC(C)c1cccc(C(C)C)c1NC(=O)NS(=O)(=O)c1cc(C(C)(C)O)co1`, the result in assay [1], in assay [2], in assay [3], in [4], in assay [5] and in assay [6] was inactive. The outcome in [7], in assay [9], in [10], in assay [11], in assay [12] and in assay [13] was inactive. Besides, the outcome in [14] is “inactive”; in assay [15] it was “inactive”; in assay [16], “inactive”; in assay [17], “inactive”; with CD40, CD40 (gene 958) it was “inactive”.

As for `NC=O`, the outcome in assay [1], in assay [2], in assay [4], in assay [5], in assay [6] and in [7] was inactive. Further, the result in assay [9], in assay [10], in [11], in [12], in assay [13] and in assay [14] was inactive. Also, the outcome in assay [15] was “inactive”; in assay [16] it was “inactive”; in [17], “inactive”; with CD40, CD40 (gene 958) it was “inactive”. The AC50 in [3] was 19.2 µM (active).

In the case of `O=C(O)CC(O)(CC(=O)O)C(=O)O`, the outcome in assay [1], in assay [2], in [3], in [4], in assay [5] and in [6] was inactive. Besides, the result in [7], in [9], in assay [10], in [11], in [12] and in [13] was inactive. Besides, the outcome is “inactive” in [14]; “inactive” in assay [15]; “inactive” in assay [16]; “inactive” in assay [17]; “inactive” with CD40, CD40 (gene 958).
